PubChem BioAssay AID463173 (ICCB-Longwood Screening Facility, Harvard Medical School, 2010)
Hit rate of the full screen: of about 52,000 compounds, about 4,300 (8.3%) were called active. What follows is part of a selection rich in actives, with near analogues and random picks from the rest. Values without a mark were called inactive. No stated cut-off is given here; in the data, active means survival mostly below about 52% (no sharp cut-off); inactive means mostly above about 56%.

What follows are compounds tested on DeltatarO mutant (assay: growth inhibition of S. aureus wild type versus tarO mutant, primary screen, teichoic acid synthesis inhibitors, RN4220, OD600 (AID 463173)). Settings: OD600, 18 h, stronger effect = lower value, screened at 18.75 µg/mL (by protocol).

Row | SMILES | survival
1 | Cc1c(C(=O)Nc2ccc(F)cc2)oc2ccc(S(=O)(=O)N3CCCCCC3)cc12 | 99%
2 | CCc1ccccc1NC(=O)c1c(NC(=O)c2ccccc2)sc2c1CCCC2 | 42% (active)
3 | CCc1ccc(CNC(=O)CSc2cc(=O)n(C)c3ccc(Cl)cc23)cc1 | 31% (active)
4 | CC(NC(=O)Cn1c(=O)oc2cc(S(=O)(=O)N3CCCCCC3)ccc21)c1ccccc1 (stereo not drawn) | 82%
5 | Cc1ccc(CCNC(=O)c2ccc(CSCc3ccccc3Cl)o2)cc1 | 87%
6 | CCOC(=O)N1CCC(NC(=O)c2cnn(-c3cccc(Cl)c3C)c2C2CCN(C(=O)OC(C)(C)C)CC2)CC1 | 20% (active)
7 | CCOc1cc(CNc2ccc(O)cc2)ccc1OCc1ccc(Cl)cc1 | 53%
8 | C=CS(=O)(=O)c1ccc(Oc2ccc(S(=O)(=O)C=C)cc2)cc1 | 103%
9 | CCS(=O)(=O)c1cccc(C(=O)Nc2ccc(-c3nc4ccccc4s3)c(O)c2)c1 | 85%
10 | COc1ccc(Cl)cc1NC(=O)C1CCN(S(=O)(=O)c2ccc(F)cc2)CC1 | 43% (active)
11 | CNCC(O)COc1ccccc1 (stereo not drawn) | 94%
12 | CCc1ccc2oc(-c3ccc(NC(=O)c4cc5ccccc5o4)cc3)nc2c1 | 40% (active)
13 | COc1ccc2oc(=O)c(C(=O)Nc3ccc(O)cc3)cc2c1 | 98%
14 | Cc1nc(-c2ccc(S(=O)(=O)NCc3ccc(N(C)C)cc3)cc2)co1 | 83%
15 | Cc1ccccc1OCC(=O)Nc1ccccc1C(=O)OCc1cc(=O)n2c(C)csc2n1 | 94%
16 | O=C(CSc1nnc(Cc2ccccc2)n1Cc1ccccc1)NCc1ccco1 | 63%
17 | Cc1ccc(C(=O)Nc2cccc(C(=O)OCc3cc(=O)n4nc(C5CC5)sc4n3)c2)cc1 | 81%
18 | CCCCN(CC)c1nc(-c2ccccc2F)nc2ccccc12 | 94%
19 | COc1ccc(-n2nc3ccc(NC(=O)c4c(OC)cccc4OC)cc3n2)cc1 | 135%
20 | COc1cc2c(cc1NC(=O)COc1ccc(Br)cc1)oc1ccccc12 | 72%
21 | COc1ccc(-c2ccc(CCC(=O)O)n2-c2ccccc2O)cc1 | 124%
22 | Cn1c(=O)c2c(n3ncnc13)NC(=O)CC2c1cccc(F)c1 (stereo not drawn) | 66%
23 | CCc1cccc(NC(=O)c2c(N3CCCC3=O)c3cc(C)ccc3n2C)c1 | 74%
24 | COc1ccc(-c2c(C)nn3c(-c4ccccc4)cc(C)nc23)cc1OC | 38% (active)
25 | Cc1ccc(NC(=O)Cn2c(CCC(=O)O)ccc2-c2cccs2)cc1Cl | 59%
26 | CC(C)S(=O)(=O)c1oc(-c2ccc(F)cc2)nc1S(=O)(=O)c1ccc(F)cc1 | 22% (active)
27 | Cc1ccc(-c2cnc(NC(=O)CCC(=O)N3CCCCC3)n2C)cc1 | 91%
28 | CCn1c(=O)c2cc(C(=O)Nc3cc(F)ccc3F)sc2c2ccccc21 | 96%
29 | Cc1cccc(NC(=O)CSc2nc(C)c(Cc3ccccc3)c(=O)[nH]2)c1 | 18% (active)
